Measured values: PubChem BioAssay (NCATS)
Records with an inconclusive call do not appear. Calls of active or inactive are those of the source. Unless noted, calls come from the whole dose curve; as a rule, active = well fitted curve in the direction sought with a large enough effect; inconclusive = small, poorly fitted or top-dose-only effect, or another doubt; inactive = no such curve, though single readings can be large; an effect the other way counts as inactive or inconclusive.

Experiments:
[1] = qHTS for Inhibitors of Plasmodium falciparum (DD2) proliferation (AID 504314); note: potency is the fitted concentration of half-maximal effect;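 for activity, negative = inhibition: parasite DNA measured by SYBR Green fluorescence after red cell lysis; plate controls were DMSO vehicle for no effect and artemisinin wells for full effect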
How it was run: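 SYBR Green DNA-fluorescence growth assay: infected RBCs at 0.3% parasitemia, 2.5% hematocrit, 72 h compound exposure, 37C, 5% CO2; overnight lysis with dye at RT; normalized to 0.29 uM artemisinin and vehicle.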

[2] = qHTS for Inhibitors of Plasmodium falciparum (7G8) proliferation (AID 504316); note: nearly all actives have a fitted effect of over 65% in size; note: potency is the fitted concentration of half-maximal effect;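 for activity change, negative = inhibition: series mostly up to about 6.7 µM; 0% = DMSO vehicle and -100% = 0.29 µM artemisinin full kill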
How it was run: (§1)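 Parasite growth measured as SYBR Green DNA fluorescence (ex 485, em 535 nm) after overnight lysis following 72 h culture at 37 °C, 0.3% parasitemia, 2.5% hematocrit. Values normalized against DMSO and 0.29 uM artemisinin controls, with plate-stack correction.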

[3] = qHTS for Inhibitors of Plasmodium falciparum (HB3) proliferation (AID 504318);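 note: 0% = DMSO vehicle and -100% = artemisinin control; nearly all actives have a fitted effect of over 60% in size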
How it was run: as §1

[4] = target: Atrial natriuretic peptide receptor 1 (Homo sapiens) (UniProt P16066); assay: Natriuretic polypeptide receptor (hNpr1) antagonism - Pilot CMLD screen (AID 1347052; calls by dose curve;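 note: HEK293 cells with hNpr1 stimulated by hNppA peptide at 0.1 nM; cGMP level read as GloSensor luciferase luminescence after agonist stimulation; series mostly up to about 9.2 µM; % is set by controls: 0 for no effect and ±100 for the full control effect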)
[5] = qHTS for Inhibitors of Plasmodium falciparum (GB4) proliferation (AID 504315);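 note: 0% = DMSO vehicle and -100% = 0.29 µM artemisinin control; nearly all actives have a fitted effect of over 50% in size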
How it was run: as §1

[6] = qHTS for Inhibitors of Plasmodium falciparum (CP250) proliferation (AID 504320);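 note: plate controls were DMSO vehicle for no effect and 0.29 µM artemisinin control for full effect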
How it was run: as §1

[7] = target: Cytochrome P450 2C9 (Homo sapiens) (UniProt P11712); assay: qHTS Assay for Inhibitors and Substrates of Cytochrome P450 2C9 (AID 883); note: nearly all actives have a fitted effect of over 60% in size; note: potency is the fitted concentration of half-maximal effect; for activity change, negative = inhibition: % is set by controls: 0 for no effect and ±100 for the full control effect
How it was run: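 CYP2C9 deoxyluciferin hydroxylation, 37C, 60 min with NADPH regeneration; 10nM enzyme, 100uM Luciferin-H (KM). Glo detection reagent stopped reaction; luminescence normalized to sulphaphenazole (57uM) full inhibition.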

[8] = target: Cytochrome P450 3A4 (Homo sapiens) (UniProt P08684); assay: qHTS Assay for Activators of Cytochrome P450 3A4 (AID 885); note: nearly all actives have a fitted effect of over 65% in size
How it was run: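 Activators are scored by enhanced luminescence from CYP3A4 conversion of luciferin-PPXE (25uM, equal to KM) to luciferin, after 60 min at RT with an NADPH-regenerating system.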

[9] = target: Cytochrome P450 2C19 (Homo sapiens) (UniProt P33261); assay: qHTS Assay for Inhibitors and Substrates of Cytochrome P450 2C19 (AID 899); note: potency is the fitted concentration of half-maximal effect; nearly all actives have a fitted effect of over 60% in size
How it was run: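 In 50mM KPO4, the reaction held 5nM enzyme and KM-level (10uM) Luciferin-H EGE; it ran 60 min at 37C after NADPH regeneration and a 10 min compound preincubation. Luminescence values were scaled to 57uM ketoconazole as complete inhibition.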

[10] = target: Cytochrome P450 3A4 (Homo sapiens) (UniProt P08684); assay: qHTS Assay for Inhibitors and Substrates of Cytochrome P450 3A4 (AID 884); note: potency is the fitted concentration of half-maximal effect; nearly all actives have a fitted effect of over 50% in size
How it was run: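 Luminescent readout of luciferin produced by CYP3A4 (20 nM) dealkylation of Luciferin-PPXE, 25 uM (its KM). NADPH-driven reaction ran 60 min at RT after 10 min compound preincubation; data scaled to 57 uM ketoconazole as 100% inhibition.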

Atrial natriuretic peptide receptor 1 (Homo sapiens), sequence (P16066 whole entry, looked up): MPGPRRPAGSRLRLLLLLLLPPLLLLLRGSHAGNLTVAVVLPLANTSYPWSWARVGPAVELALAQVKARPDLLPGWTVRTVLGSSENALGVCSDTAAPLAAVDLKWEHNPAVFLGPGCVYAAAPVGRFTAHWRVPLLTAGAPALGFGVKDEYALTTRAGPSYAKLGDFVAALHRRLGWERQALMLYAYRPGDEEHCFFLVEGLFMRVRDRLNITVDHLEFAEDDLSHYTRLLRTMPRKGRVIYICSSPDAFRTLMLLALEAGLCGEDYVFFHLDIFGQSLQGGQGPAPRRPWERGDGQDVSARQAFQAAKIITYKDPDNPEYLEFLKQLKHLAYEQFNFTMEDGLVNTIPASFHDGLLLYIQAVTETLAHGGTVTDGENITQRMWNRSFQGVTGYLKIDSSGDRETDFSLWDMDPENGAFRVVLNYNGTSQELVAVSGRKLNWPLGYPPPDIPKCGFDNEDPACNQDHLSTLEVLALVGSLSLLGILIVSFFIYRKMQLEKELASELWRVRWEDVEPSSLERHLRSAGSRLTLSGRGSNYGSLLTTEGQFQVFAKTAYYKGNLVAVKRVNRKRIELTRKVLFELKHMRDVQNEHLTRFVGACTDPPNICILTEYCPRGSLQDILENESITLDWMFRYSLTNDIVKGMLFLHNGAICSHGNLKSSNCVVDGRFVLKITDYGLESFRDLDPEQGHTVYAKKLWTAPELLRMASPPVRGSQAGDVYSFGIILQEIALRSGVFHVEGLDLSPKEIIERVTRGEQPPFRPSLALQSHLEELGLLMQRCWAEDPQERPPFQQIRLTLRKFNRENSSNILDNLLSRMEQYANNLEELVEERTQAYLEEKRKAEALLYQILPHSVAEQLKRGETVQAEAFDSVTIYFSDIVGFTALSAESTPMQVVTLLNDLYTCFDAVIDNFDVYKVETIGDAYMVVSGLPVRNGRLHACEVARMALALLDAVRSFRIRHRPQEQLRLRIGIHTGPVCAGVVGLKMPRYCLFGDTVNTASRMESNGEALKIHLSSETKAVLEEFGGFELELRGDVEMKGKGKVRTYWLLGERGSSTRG
Cytochrome P450 3A4 (Homo sapiens), sequence (P08684 whole entry, looked up): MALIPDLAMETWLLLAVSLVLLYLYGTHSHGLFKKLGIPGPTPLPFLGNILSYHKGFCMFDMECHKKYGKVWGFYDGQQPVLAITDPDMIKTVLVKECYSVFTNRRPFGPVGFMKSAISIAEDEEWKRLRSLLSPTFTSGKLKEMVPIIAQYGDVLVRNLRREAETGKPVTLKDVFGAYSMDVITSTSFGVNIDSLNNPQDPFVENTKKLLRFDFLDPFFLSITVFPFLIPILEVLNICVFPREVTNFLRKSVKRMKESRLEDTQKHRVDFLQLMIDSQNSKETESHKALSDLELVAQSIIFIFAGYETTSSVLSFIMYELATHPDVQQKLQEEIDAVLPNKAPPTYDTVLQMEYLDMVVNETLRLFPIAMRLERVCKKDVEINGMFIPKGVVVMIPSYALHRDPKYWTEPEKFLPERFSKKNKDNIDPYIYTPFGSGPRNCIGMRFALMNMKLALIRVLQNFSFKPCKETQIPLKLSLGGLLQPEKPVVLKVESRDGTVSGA
Cytochrome P450 2C9 (Homo sapiens), sequence (P11712 whole entry, looked up): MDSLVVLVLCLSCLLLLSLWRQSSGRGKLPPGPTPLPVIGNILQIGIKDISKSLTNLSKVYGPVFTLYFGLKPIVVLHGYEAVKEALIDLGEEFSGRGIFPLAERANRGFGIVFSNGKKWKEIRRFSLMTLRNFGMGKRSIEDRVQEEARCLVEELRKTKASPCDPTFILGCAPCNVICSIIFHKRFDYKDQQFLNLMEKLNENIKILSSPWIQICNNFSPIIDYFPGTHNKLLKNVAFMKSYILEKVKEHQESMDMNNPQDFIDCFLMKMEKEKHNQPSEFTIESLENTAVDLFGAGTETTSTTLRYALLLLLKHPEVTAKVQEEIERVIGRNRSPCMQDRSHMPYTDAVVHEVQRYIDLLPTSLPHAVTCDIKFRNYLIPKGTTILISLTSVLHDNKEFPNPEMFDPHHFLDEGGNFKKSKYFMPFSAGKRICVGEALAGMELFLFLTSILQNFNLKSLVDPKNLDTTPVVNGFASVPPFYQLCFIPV
Cytochrome P450 2C19 (Homo sapiens), sequence (P33261 whole entry, looked up): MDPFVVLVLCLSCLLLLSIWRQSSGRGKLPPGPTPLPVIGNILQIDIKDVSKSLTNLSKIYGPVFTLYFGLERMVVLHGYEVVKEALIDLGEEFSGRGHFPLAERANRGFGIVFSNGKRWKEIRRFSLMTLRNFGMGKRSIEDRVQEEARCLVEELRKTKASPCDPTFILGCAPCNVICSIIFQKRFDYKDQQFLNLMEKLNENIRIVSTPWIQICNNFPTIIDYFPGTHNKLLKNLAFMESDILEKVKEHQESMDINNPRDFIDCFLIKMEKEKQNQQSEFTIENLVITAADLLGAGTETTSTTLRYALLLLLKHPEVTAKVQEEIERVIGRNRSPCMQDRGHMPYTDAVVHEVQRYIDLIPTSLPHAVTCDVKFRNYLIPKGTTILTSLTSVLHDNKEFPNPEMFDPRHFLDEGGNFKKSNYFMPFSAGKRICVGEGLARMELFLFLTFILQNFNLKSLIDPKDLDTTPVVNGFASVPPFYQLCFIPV

CC(C)CON=C1C[C@@H](O)[C@@H](O)[C@@H]2[C@H]3C(=O)N(C[C@@H]4CCCO4)C(=O)[C@@H]3CC[C@H]12
inactive: Potency [1] | Potency [2] | Potency [3] | Potency [4]

COC(=O)C1=C(C(=O)OC)[C@@H]2N(C)c3ccccc3[C@@]23CCC(=O)N(Cc2ccc(OC)cc2)C3=N1
inactive: Potency [1] | Potency [5] | Potency [6] | Potency [4]

COC(=O)CC=C1c2ccccc2C[C@H](OC)[C@@H]1C
inactive: Potency [1] | Potency [5] | Potency [6] | Potency [4]

O[C@H](CC#CCOc1ccccc1)COCc1ccccc1
inactive: Potency [1] | Potency [5] | Potency [6] | Potency [4]

COc1ccc(NC(=O)N2CCc3nc(-c4ccc(OC)cc4C)c4c(c3C2)CO[C@@H](c2ccccc2)C4)cc1
inactive: Potency [1] | Potency [5] | Potency [6] | Potency [4]

CC(=CC[Si](C)(C)C)CCC=O
inactive: Potency [1] | Potency [5] | Potency [6] | Potency [4]

CC(C)(C)Nc1oc(-c2ccccc2)nc1-c1ccccc1F
inactive: Potency [1] | Potency [2] | Potency [3] | Potency [4]

CC(=O)C1=CN(CCc2c[nH]c3ccccc23)C(=O)NC1c1ccccc1 (configuration not stated)
inactive: Potency [1] | Potency [5] | Potency [6] | Potency [4]

CCCCCCC1=Cc2cc(OC)c(OC)cc2C(C(C(C)=O)C(=O)OCC)O1 (configuration not stated)
active: Potency [9] 1580 nM
inactive: activity change, negative = inhibition [7] 25.3% [at 11.4 µM] | activity change, positive = activation [8] -42.2% [at 11.4 µM] | Potency [1] | Potency [5] | Potency [6] | Potency [4]

COC(=O)C1=C(C(=O)OC)[C@@H]2N(C)c3ccccc3[C@@]23CCC(=O)N(Cc2cc(OC)c(OC)c(OC)c2)C3=N1
inactive: Potency [1] | Potency [5] | Potency [6] | Potency [4]

CCOC(=O)CN1C(=O)C2(CC(C)=C[C@@H](C)O2)c2c(Br)cccc21 (some centres not stated)
inactive: Potency [1] | Potency [2] | Potency [3] | Potency [4]

CCCCCCCc1cc2c(cn1)C(=O)C(C)(OC(C)=O)C(O)=C2Cl (configuration not stated)
inactive: Potency [4]
active: Potency [1] 1890 nM | Potency [2] 953 nM

CCCCc1cc2c(cn1)=C(OC(=O)c1cnc3ccccc3n1)C(C)(OC(=O)CC)C(=O)C=2 (configuration not stated)
inactive: activity, negative = inhibition [1] 2.28% [at 1.12 µM] | Potency [4]
active: Potency [2] 1690 nM

COc1ccc2c(c1)C(=O)[C@H](OC(=O)N[C@H]1CCCc3ccccc31)[C@@H](c1ccc(OC)c(Br)c1)O2
inactive: Potency [1] | Potency [5] | Potency [6] | Potency [4]

COc1ccc(-c2cnnc(CCCn3ccnc3-c3ccccc3)n2)cc1
inactive: activity change, positive = activation [8] -71.9% [at 11.4 µM] | Potency [1] | Potency [5] | Potency [4]
active: Potency [10] 6310 nM

CC1=C[C@@H](C)O[C@@]2(C1)C(=O)Nc1cccc(Br)c12
inactive: Potency [1] | Potency [5] | Potency [6] | Potency [4]

O=C1Nc2cccc(Br)c2[C@@]12O[C@H](COc1ccccc1)CC1=CCC[C@H]12
inactive: Potency [1] | Potency [5] | Potency [6] | Potency [4]

COCCN1C(=S)NC(c2cccc(F)c2)C(C(=O)OC)=C1C (configuration not stated)
inactive: Potency [1] | Potency [5] | Potency [6] | Potency [4]

CC(CCC(=O)OC[C@H]1O[C@H](C#Cc2ccccc2)C=C[C@H]1Oc1ccc(C)cc1)=NO[C@@H](C)c1cn([C@H](CO)Cc2ccccc2)nn1
inactive: Potency [1] | Potency [2] | Potency [3] | Potency [4]

COc1ccc2c(c1)CO[C@H]([C@H](O)CO)[C@H]2C=Cc1ccccc1
inactive: Potency [1] | Potency [5] | Potency [6] | Potency [4]

CCCC[C@]12Cc3cc(C#N)ccc3[C@H](O1)c1c(cc(C)n(-c3ccccc3)c1=O)O2
inactive: Potency [1] | Potency [5] | Potency [6] | Potency [4]

C[C@@H]1CC2CCCC2[C@]2(O1)C(=O)Nc1ccccc12 (some centres not stated)
inactive: Potency [1] | Potency [5] | Potency [6] | Potency [4]

C[C@@H]1CC[C@H]2C(=O)N3[C@@H](CC[C@@H](C)[C@@H]3c3ccc(Br)cc3)C(=O)N2[C@@H]1c1ccc(Br)cc1
inactive: activity change, positive = activation [8] -42.7% [at 11.4 µM] | Potency [1] | Potency [5] | Potency [6] | Potency [4]
active: Potency [7] 3980 nM

COC(=O)CCC(=O)OC1(C)C(=O)C=C2C=C(C3CC3)N(c3ccc(CO)cc3)C=C2C1=O (configuration not stated)
inactive: activity, negative = inhibition [1] -5.46% [at 1.12 µM] | Potency [5] | Potency [6] | Potency [4]

COc1ccc(-c2nc3c(c4c2C[C@H](c2ccccc2)OC4)CN(C(=O)c2cc(I)ccc2F)CC3)c(C)c1
inactive: activity, negative = inhibition [1] -3.98% [at 1.12 µM] | Potency [4]
active: Potency [2] 1900 nM

COc1ccc2c(c1)O[C@H](c1ccc3c(c1)OCO3)[C@@H](OC(=O)Nc1cc(OC)c(OC)c(OC)c1)C2=O
inactive: Potency [1] | Potency [2] | Potency [3] | Potency [4]

CC(=O)Nc1ccc(S(=O)(=O)N2CCc3nc(-c4ccccc4)c4c(c3C2)CO[C@@H](C)C4)cc1
inactive: activity, negative = inhibition [1] -1.41% [at 1.12 µM] | Potency [2] | Potency [3] | Potency [6] | Potency [4]

CCN1C(=NCc2ccccc2)N[C@@H](CCc2ccccc2)[C@H](C(=O)OC)[C@H]1C
inactive: Potency [1] | Potency [2] | Potency [3] | Potency [6] | Potency [4]

COC(=O)C1=C(C(=O)OC)[C@@H]2N(C)c3ccccc3[C@@]23C[C@@H](CO)N(C(=O)c2ccc(Br)cc2)C3=N1
inactive: Potency [1] | Potency [2] | Potency [3] | Potency [6] | Potency [4]

COC(=O)N1C2CC3(C)C=C(C)OC1(C)C3c1ccccc12 (configuration not stated)
inactive: Potency [1] | Potency [2] | Potency [3] | Potency [6] | Potency [4]
